Several values for one entry are separate records, joined by “and”; a condition that tells them apart may be missing. Equal entries are not always repeated. Among all 69,000 compounds or so, about 2,600 (3.8%) were called active. No stated cut-off is given here; in the data, active means activity change below about -70% (passing the limit was not always enough); inconclusive means no clear call, values can overlap the other calls. Shown is part of a subset that was picked to be rich in actives. Some compounds were tested as several samples or in several runs, with calls that do not always agree.

The values that follow come from PubChem BioAssay AID1259416 (Broad Institute, 2018).

The nature of the assay: T. gondii growth inhibition with IFN-gamma, primary screen, cell-based (AID 1259416).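 Further: host cells are HeLa cells infected with Toxoplasma gondii.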 Conditions: Toxoplasma gondii growth in IFN-gamma-treated host cells; stronger effect = lower value; concentration not given here.
With `Cn1ccnc1-c1c(-c2ccccc2)ncn1CC(O)Cc1ccccc1` (centres undefined), the activity change, negative = inhibition was -0.253% (inactive).
With `CCc1ccc(-n2cc3c(=O)n(C)c(=O)n(C)c3c2)cc1` the figure was -61.6% (inactive).
With `COc1ccccc1CNC(=O)c1c(O)c2cccnc2n(-c2ccccc2)c1=O` the figure was -37.8% (inactive); with `Cc1ccc(NC(=O)CN2C(=O)CCc3cc(S(=O)(=O)N4CCCCC4C)ccc32)cc1N(C)C` (centres undefined), -103% (active); with `Cc1cc(C(=O)N2CCc3c(COCCN(C)C)cncc3C2)no1`, -28.8% (inactive).
With `COc1cc(/C=C/CN2CCC3(CC2)c2ccccc2[C@@H](NC(=O)C(C)C)[C@@H]3OC)ccc1O` the figure was 12.6% (inactive); with `CCN1CCN(c2nc(-c3ccc(OC)cc3)nc3ccccc23)CC1`, -47.8% (inactive).
Regarding `COc1cccc(C(=O)Nc2ccc(-c3nc(Cn4nc(C)c(C)c4C)c(C)o3)cc2)c1`, the activity change, negative = inhibition is -97.6% (active).
As to `COc1ccc(-c2cccc(-c3nnc(C)s3)c2)c(OC)c1`, the activity change, negative = inhibition is -81.9% (active).
With `Cc1ccccc1-c1nc(Cn2nnc(C(=O)Nc3c(C)cccc3C)c2C)c(C)o1` the figure was -38.6% (inactive).
With `CN1C(=O)c2cc(NC(=O)C3CCOCC3)ccc2OC[C@@H]2O[C@H](CC(=O)NCc3ccccc3F)CC[C@H]21` the figure was 11.5% (inactive); with `Cn1c(=O)c2nc(-c3ccc(I)cc3)oc2c2ccccc21`, -20.4% (inactive).
With `CCOc1cccc(CC(=O)N2CCc3c([nH]c4ccccc34)C2c2ccc(F)cc2)c1OCC` (centres undefined) the figure was -74.9% (active); with `C[C@H](CO)N1C[C@H](C)[C@@H](CN(C)Cc2ccc(C(F)(F)F)cc2)Oc2c(NC(=O)NC3CCCCC3)cccc2C1=O`, -53.4% (inactive); with `CC1Cc2ccccc2N1C(=O)CN1C(=O)COc2ccc(C(=O)c3cccs3)cc21` (centres undefined), -43.3% (inactive).
In the case of `Cc1[nH]c(/C=C2\C(=O)Nc3ccc(S(=O)(=O)Cc4c(Cl)cccc4Cl)cc32)c(C)c1C(=O)N1CCC[C@@H]1CN1CCCC1`, the activity change, negative = inhibition was -79.5% (active) and -88.9% (active) and -63.2% (inactive).
With `CS(=O)(=O)N1CCCC1c1cccc(Nc2nccs2)n1` (centres undefined) the figure was -21.8% (inactive); with `Cc1cccnc1N1C[C@H]2CN(c3cnn(C)c3)C(=O)[C@@H]2C1`, -73.4% (active).
As for `O=C(c1cccc(Cl)c1)N1CCC2(CC1)Nc1cc(F)ccc1-n1cccc12`, the activity change, negative = inhibition is 50.9% (inactive).
With `CNc1nc(N2CCN(Cc3nccn3C(C)C)CC2)nc2c1CCC2` the figure was 8.7% (inactive); with `CCOC1C2CCC1N(S(=O)(=O)c1cccc(C)c1)CCO2` (centres undefined), 16.8% (inactive); with `CCc1cn[nH]c1C1CCN(C(=O)C2COc3c(cccc3OC)C2)CC1` (centres undefined), -0.504% (inactive).
Consider `Nc1cccc(CCc2nc3ccccc3[nH]2)c1`, for which the activity change, negative = inhibition was 22% (inactive).
With `O=C(NCCc1c[nH]c2ccccc12)c1cc(=O)nc2sc(N3CCCC3)nn12` the figure was 5.09% (inactive); with `Cc1cc(C)c2c(n1)sc1c(=O)n(C)cnc12`, -4.83% (inactive).
With `Cc1ccc(-c2nnn(CC(=O)N(CC(=O)NC(C)(C)C)c3ccc(C(C)C)cc3)n2)o1` the figure was -40.3% (inactive); with `Cc1cccc(Cc2c(C)[nH]n(-c3nc4ccccc4[nH]3)c2=O)c1`, -124% (active).
With `Cc1cc(-c2ccccc2CN2CCOCC2)ccc1NC(=O)c1cccnc1` the figure was -6.76% (inactive); with `COC(=O)c1cc2n(n1)CCCN(C(=O)COc1ncnc3ccccc13)C2`, 2.6% (inactive).
`CC(C(=O)NC1CC1)N1CCc2[nH]nc(-c3ccc(-c4ccccc4)cc3)c2C1` (centres undefined): the activity change, negative = inhibition was 13.6% (inactive).
With `Cc1ccc(C(=O)NC(=S)Nc2cccc(NC(=O)c3ccccc3)c2)cc1C` the figure was -63.6% (inactive); with `CS(=O)(=O)N1CCO[C@H]2[C@@H](OCc3cccnc3)CC[C@H]21`, 37.3% (inactive); with `Cc1cc(S(=O)(=O)NCc2ccc3c(c2)OCO3)ccc1-n1cnnn1`, -7.98% (inactive).
With `C=Cc1cccc(CN2CCC3(CCCN(C(=O)CCOC)C3)C2)c1` (centres undefined) the figure was -2.67% (inactive); with `CC(=O)c1c(C)nn(CCC(=O)N2CCC(c3ccccc3C(=O)O)C2)c1C` (centres undefined), 2.53% (inactive).
With `O=C(Nc1cccc(N2CCCCS2(=O)=O)c1)c1ccc(-n2cccn2)nc1` the figure was 6.32% (inactive); with `CC1(C)Cc2cc(-c3cncn3CCNC3CCS(=O)(=O)C3)ccc2O1` (centres undefined), 2.55% (inactive); with `CCc1ccccc1NC(=O)Cn1ncc2c(N(CC)CC)ncnc21`, -34.2% (inactive).
Turning to `Cc1ccc(C(=O)Nc2ccc(-c3nc(-c4ccc(C)cc4)co3)cc2)cc1`, the activity change, negative = inhibition is 42.6% (inactive).
With `Cc1ccc(O)c(CCc2ccccc2)n1` the figure was 8.51% (inactive) and 1.67% (inactive).
With `COCCn1nnnc1CN(Cc1ccccc1)Cc1cc2ccc(C)c(C)c2[nH]c1=O` the figure was -81.4% (active); with `C=CCOCC1c2c(ncn2C(C)C)CCN1C(=O)CC` (centres undefined), -6.91% (inactive); with `COc1ccc2c3c(n(C)c2c1)[C@H](CO)N(C(=O)Nc1cccc(F)c1)CC31CN(Cc2nccs2)C1`, -24.3% (inactive).
With `O=C(Nc1ccccc1N1CCOCC1)NC1CCN(C(=O)OCc2ccccc2)CC1` the figure was -86.9% (active); with `Cc1cc(C)cc(C(=O)Nc2ccc(-c3nc(Cn4cc(C)cn4)c(C)o3)cc2)c1`, 2.92% (inactive).
As for `C[C@H]1CN([C@@H](C)CO)S(=O)(=O)c2ccc(C#Cc3cccc(F)c3)cc2O[C@@H]1CN(C)S(=O)(=O)c1cn(C)cn1`, the activity change, negative = inhibition is -91.2% (active).
With `CCN1CCO[C@H]2CN(S(=O)(=O)c3cccs3)CC[C@@H]2C1` the figure was 1.58% (inactive); with `CNC[C@H]1OCCCC[C@@H](C)Oc2ccc(NS(=O)(=O)c3ccc(F)cc3)cc2C(=O)N([C@H](C)CO)C[C@H]1C`, 193% (inactive).
With `COCc1ncc(CN2CCC(Cc3cccc(C(=O)O)c3)C2)cn1` (centres undefined) the figure was 3.4% (inactive).
With `COc1ccccc1NC(=O)c1nnn(Cc2nc(-c3cccc(OC)c3OC)oc2C)c1C` the figure was -83.3% (active); with `CC(=O)NCCc1csc(C2CCN(C(=O)NCc3ccc(F)cc3)CC2)n1`, -3.56% (inactive); with `CCS(=O)(=O)N1CC2(CN(C(=O)c3ccc(F)cc3)[C@@H](CO)c3c2c2ccc(OC)cc2n3C)C1`, 62.5% (inactive).
As to `Fc1ccc(Cl)cc1-c1nc(Nc2ccncc2)c2nccnc2n1`, the activity change, negative = inhibition is -81% (active).
On to `CCOC(=O)c1cccnc1-c1ccc(OC)nc1`, for which the activity change, negative = inhibition is 14.5% (inactive).
With `COc1ccc(S(=O)(=O)N2CCOCC2)cc1NC(=O)COc1ccccc1` the figure was -52.6% (inactive); with `O=C(/C=C/c1ccc2c(c1)OCO2)NCc1ccc(F)cc1`, 2.56% (inactive); with `COCC(=O)N1CCC2(CC1)C(=O)N(c1cncnc1)c1ccccc12`, -5.94% (inactive).
With `O=C(Nc1ccc(OCc2ccccc2)cc1)OCC1CN(Cc2ccccc2)CCO1` (centres undefined) the figure was -88.7% (active); with `O=C(N[C@H]1C[C@H]2C(=O)NCC(=O)N2C1)c1cccc(Cn2cccn2)c1`, -5.16% (inactive).
With `COc1ccc(OC)c(C(=O)c2ccc(Cl)cc2)c1` the figure was 36.6% (inactive).
As for `Cc1cnn(Cc2nc(-c3ccc(NC(=O)c4ccsc4)cc3)oc2C)c1`, the activity change, negative = inhibition is -40.9% (inactive).
With `COc1cc(COC2CN(C(=O)c3csc(SC)n3)CC(=O)N(C(C)C)C2)cc(OC)c1` (centres undefined) the figure was -6.26% (inactive); with `O=S(=O)(NC[C@H]1[C@H](c2ccccc2)[C@H](CO)N1CC1CC1)c1ccccc1`, 14.7% (inactive); with `Cc1cnc(CN(C)C(=O)C(C)(C)NC(=O)c2cccs2)[nH]1`, -13.9% (inactive).
As for `CC(C)n1cnc(-c2cc(C(=O)N3CCC(N(C)C)CC3)c3ccccn23)c1`, the activity change, negative = inhibition is -48.2% (inactive).
On to `O=C(NCc1cccnc1)C1=NOC2(CCCN(C(=O)Cc3ccc(F)cc3)C2)C1` (centres undefined), for which the activity change, negative = inhibition is 53.7% (inactive).
With `COc1ccc(S(=O)(=O)Nc2ccc3c(c2)C(=O)N([C@@H](C)CO)C[C@@H](C)[C@H](CN(C)Cc2ccc(C(F)(F)F)cc2)OCCCC[C@@H](C)O3)cc1` the figure was -112% (active); with `C=CCN(Cc1ccccc1Cl)C(=O)c1ccc(CN(C)C)o1`, -46.3% (inactive); with `Clc1ccc(-c2noc3c2CN(CCn2cc(Cl)cn2)CC3)cc1`, -72.1% (active).
For the compound `O=C(CCn1nnc2ccccc21)N1CCCC(c2ccn[nH]2)C1` (centres undefined), the activity change, negative = inhibition is 2.46% (inactive).
With `N#Cc1ccc(-c2ccc([C@@H]3[C@H]4CNC[C@@H]3N4Cc3ccc4c(c3)OCO4)cc2)cc1` the figure was -70.6% (active).
With `N#Cc1ccc(-c2ccc([C@@H]3[C@@H](CO)N4C(=O)CNC[C@H]34)cc2)cc1` the figure was -24.8% (inactive); with `Cc1cccc(Cl)c1NC(=O)N1CCN(CC(C)C)C(=O)C1C` (centres undefined), -2.03% (inactive).
With `COC(=O)Nc1nc2ccc(Sc3ccccc3)cc2[nH]1` the figure was -69.1% (inactive) and 7.35% (inactive) and -78% (active); with `COc1ccc(Br)cc1-c1nc(Cn2nnc(C(=O)Nc3cc(F)ccc3C)c2C)c(C)o1`, 423% (inactive).
For `COc1cccc(-c2nc(C)c(-c3ccc(SCc4ccccc4)nn3)s2)c1`, the activity change, negative = inhibition is -15.2% (inactive).
With `O=C(C1CC=CC1)N1CCC2(CCN(Cc3cccc(F)c3)CC2)C1` the figure was -9.86% (inactive); with `Cc1cccc(C2c3[nH]c4ccccc4c3CCN2C(=O)C(=O)CCc2ccccc2)n1` (centres undefined), -13.8% (inactive).
With `CCCC1CCC(c2ccc(-c3ccc(CC)cn3)cc2F)CC1` (centres undefined) the figure was -76% (active).
With `Cc1noc(C[C@H]2C[C@@H]3CN(C(=O)c4ccco4)C[C@H]3O2)n1` the figure was -25% (inactive).
As to `Cc1cc(C)cc(NC(=O)CN2C(=O)CCc3cc(S(=O)(=O)N4CCOCC4)ccc32)c1`, the activity change, negative = inhibition was 24.4% (inactive).
With `CC1CCCCC12NC(=O)N(CC(=O)N1CCN(Cc3ccccn3)CC1)C2=O` (centres undefined) the figure was 13.9% (inactive); with `O=C(Cn1ncc2c(N3CCN(c4ccccn4)CC3)ncnc21)Nc1cc(F)ccc1F`, -34% (inactive).
In the case of `Cc1noc(C)c1S(=O)(=O)N(C)C[C@@H]1OCCCC[C@H](C)Oc2ccc(NC(=O)CCC(F)(F)F)cc2C(=O)N([C@H](C)CO)C[C@H]1C`, the activity change, negative = inhibition is 94.9% (inactive).
